# Values without a mark were called inactive. Inconclusive results are not listed. Activity calls are given as the source filed them. Unless noted, the call rests on the fitted dose curve; in most records, active means well fitted curve in either direction with a large enough effect (not every such curve was filed as active); inconclusive means small, poorly fitted or top-dose-only effect, or another doubt; inactive means flat fitted curve, though single readings scatter.
# Columns and labels:
# [1] = AP1 Signaling Pathway (AID 357); settings: ME-180 AP-1-bla reporter, EGF-induced, beta-lactamase ratio, 5 h; at 17.2 µM (top of the series) unless noted;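 further: ME-180 reporter cells stimulated with EGF at its EC50 level; on the % scale 0 is the no-effect control and ±100 the full control effect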
# Summary of the method: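 Read-out was the 460nm/530nm emission ratio (excitation 405nm) after CCF4 loading for 2.5 hours at room temperature. Cells carried an AP-1-driven beta-lactamase reporter, were stimulated with EC50 EGF plus compound for 5 hours, and AC50 values came from titrations.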
# [2] = NFAT Signaling Pathway (AID 444); settings: Jurkat NFAT-bla M1, carbachol, beta-lactamase ratio, 5 h; at 17.2 µM (top of the series) unless noted;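 further: carbachol stimulus at about its EC50 of 1 µM final; on the % scale 0 is the no-effect control and ±100 the full control effect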
# Summary of the method: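 Read-out: CCF4 FRET ratio (460 nm/530 nm) after 1 h RT dye loading, used for %activity and AC50 from titration series. Cells: Jurkat NFAT-β-lactamase/M1 line, treated with compound plus 1 uM carbachol for 5 h, 37 °C.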
# [3] = Stat Signaling Pathway (AID 446); settings: ME-180 (cervical carcinoma) SIE beta-lactamase reporter, IL-6 stimulated, 5 h; at 17.2 µM (top of the series) unless noted;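 further: ME-180 cervical cancer cells given 40 pM IL-6 alongside compound; SIE-controlled beta-lactamase reporter measured as 460/530 nm FRET emission ratio; on the % scale 0 is the no-effect control and ±100 the full control effect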
# Summary of the method: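 Overnight-plated ME-180 cells bearing a STAT Inducible Element beta-lactamase reporter; 5 h co-exposure to compound and 40 pM IL-6; values normalized to 300 pM IL-6 and 125 nM JAK inhibitor controls.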
# [4] = target: Glucocorticoid receptor (Homo sapiens) (UniProt P04150); assay: GR-GFP Redistribution (AID 450;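 active means compounds whose dose series gives a full or clear partial fitted curve of increased nuclear translocation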; further: potency means the concentration at half of the fitted maximal effect)
# Sequence of Glucocorticoid receptor (Homo sapiens) (P04150 whole entry, looked up): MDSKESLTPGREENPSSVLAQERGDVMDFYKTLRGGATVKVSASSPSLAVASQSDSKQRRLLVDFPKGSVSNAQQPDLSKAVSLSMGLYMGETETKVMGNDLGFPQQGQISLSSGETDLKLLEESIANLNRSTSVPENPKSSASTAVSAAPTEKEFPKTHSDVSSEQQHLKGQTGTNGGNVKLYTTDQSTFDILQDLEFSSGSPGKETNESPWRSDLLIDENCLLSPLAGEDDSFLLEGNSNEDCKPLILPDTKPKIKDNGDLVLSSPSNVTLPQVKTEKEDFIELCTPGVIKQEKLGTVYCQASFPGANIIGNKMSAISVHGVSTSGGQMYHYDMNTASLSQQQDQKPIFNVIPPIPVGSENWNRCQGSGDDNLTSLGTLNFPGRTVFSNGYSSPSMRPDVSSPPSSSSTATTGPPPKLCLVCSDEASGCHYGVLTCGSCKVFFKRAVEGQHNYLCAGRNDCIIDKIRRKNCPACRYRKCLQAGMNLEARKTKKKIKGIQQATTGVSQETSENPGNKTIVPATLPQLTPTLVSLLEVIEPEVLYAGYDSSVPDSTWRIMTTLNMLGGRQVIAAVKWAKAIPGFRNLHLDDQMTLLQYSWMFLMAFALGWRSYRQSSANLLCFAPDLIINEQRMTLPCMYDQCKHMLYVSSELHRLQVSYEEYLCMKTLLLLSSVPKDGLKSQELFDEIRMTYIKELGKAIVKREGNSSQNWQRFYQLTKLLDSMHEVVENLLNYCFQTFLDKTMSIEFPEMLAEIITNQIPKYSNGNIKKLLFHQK
Compound,"activity change, negative = inhibition [1] [%]","activity change, negative = inhibition [2] [%]","activity, negative = inhibition [3] [%]",Potency [4]
CC1(C)Cc2c(sc3ncn4nnnc4c23)CO1,-0.575,0.343,2.69,> 20.6 µM
CCCCOc1ccccc1/C=c1/sc2nc(-c3oc4ccccc4c3C)nn2c1=O,4.54,-23.5,-12.5,> 20.6 µM
COC(=O)c1ccc(Nc2cc(C)nc(-c3ccccc3O)n2)cc1,15.3,-10.8,-5.42,> 20.6 µM
Cc1ccc(N(CN2C(=O)NC(C)(C)C2=O)CN2C(=O)NC(C)(C)C2=O)cc1,5,15.5,5.53,> 20.6 µM
Cc1ccc2c(=O)c(CN(C)C3CCN(C)CC3)c(C)[nH]c2c1C,0.184,-6.29,5.33,> 20.6 µM
O=C(CN1C(=O)c2ccccc2C1=O)OCN1C(=O)c2ccccc2C1=O,8.86,-11.6,6.85,> 20.6 µM
CCCOc1ccc(/C(O)=C2/C(=O)C(=O)N(CCN(C)C)C2c2ccncc2)cc1 (stereo not drawn),-5.87,4.76,5.47,> 20.6 µM
Cn1c(=O)c2c3c(sc2n2c(SCC(N)=O)nnc12)CC(C(C)(C)C)CC3 (stereo not drawn),-9.72,19.6,14,> 20.6 µM
CN1CCN(c2nc(C(N)=O)cc(-c3ccccc3)n2)CC1,-1.1,-3.4,20.9,> 20.6 µM
CCC(NC(=O)Nc1cc(OC)c(OC)c(OC)c1)(C(F)(F)F)C(F)(F)F,-13.9,14.9,-1.91,> 20.6 µM
O=C(Nc1ccccc1)c1cc(N2CCOCC2)nc2ccccc12,2.4,13.1,1.13,> 20.6 µM
COc1ccc(-n2c(=O)c3c4c(sc3n3c(C)nnc23)CC(C)CC4)cc1 (stereo not drawn),-0.998,-0.396,10.9,> 20.6 µM
O=C(O)C1CSCN1S(=O)(=O)c1cccc2nsnc12 (stereo not drawn),1.17,4.31,-1.2,> 20.6 µM
CCOC(=O)N1CCN(/C=C(\C#N)c2nc3ccccc3s2)CC1,-15.9,13.1,-10,> 20.6 µM
CC(=O)Nc1cnc2ccccc2n1,2.26,-13.5,7.01,> 20.6 µM
Cc1ccc(C2CC(c3cccs3)n3nc(N)nc3N2)cc1 (stereo not drawn),2.57,6.31,3.76,> 20.6 µM
CC(NC(=O)NCc1cccnc1)(C(F)(F)F)C(F)(F)F,12.2,-2.79,2.04,> 20.6 µM
Nc1ccc2c3c(cccc13)CC2,0.829,11.5,7.79,3.98 µM (active)
COc1ccc(C(CC(=O)O)NC(=O)OC(C)(C)C)cc1 (stereo not drawn),12.1,-0.371,3.55,> 20.6 µM
CCN1C(=O)CC(N2CCN(c3ccc(OC)cc3)CC2)C1=O (stereo not drawn),7.27,1.19,1.34,> 20.6 µM
C=CCc1c(C)nc(SCCC)[nH]c1=O,2.81,-9.46,-7.18,> 20.6 µM
COc1ccc(-c2cn3ccsc3n2)cc1,11.1,4.22,-5.92,> 20.6 µM
Cc1cc(C)c(C#N)c(SCC(=O)NC2CC2)n1,5.34,-3.32,8.05,> 20.6 µM
Cc1ccccc1N1C(=O)C2ON(c3ccccc3)C(c3ccncc3)C2C1=O (stereo not drawn),5.78,18.5,1.29,> 20.6 µM
CC1(C)CC(=O)C(C=N)=C(O)C1,-5.44,1.7,2.78,> 20.6 µM
O=C(NC1(C(F)(F)F)C(=O)Nc2c1c(=O)[nH]c(=O)n2Cc1ccco1)C1CCCCC1 (stereo not drawn),-8.35,-10.2,-2.02,> 20.6 µM

Compound,"activity change, negative = inhibition [1] [%]","activity change, negative = inhibition [2] [%]","activity, negative = inhibition [3] [%]",Potency [4]
COc1cc(C(=O)Nc2ccccn2)cc(OC)c1OC,1.72,12,25.9,> 20.6 µM
O=C(NCc1ccco1)c1ccc(=O)oc1,13.8,6.96,-6.97,> 20.6 µM
CC(C(=O)NC(=O)NCc1ccccc1)N1C(=O)c2ccccc2C1=O (stereo not drawn),-0.38,-0.399,14.7,> 20.6 µM
COC(=O)CSc1ncnc2c1sc1nc(-c3ccco3)c3c(c12)CC(C)(C)OC3,-2.46,-26.7,-10.8,> 20.6 µM
O=C(CN1C(=O)c2ccccc2C1=O)NCc1ccccn1,-3.27,16.6,10.5,> 20.6 µM
N#CCCN(C(=O)c1ccco1)c1ccccc1,-22.8,2.26,9.28,> 20.6 µM
CCOC(=O)c1[nH]c2ccc(C)cc2c1N=CN(CC)CC,7.82,-21.2,10.4,> 20.6 µM
CCC1SC2=NC(C)=C(C(=O)OCCOC)C(c3ccc(C(=O)OC)cc3)N2C1=O (stereo not drawn),17.5,6.06,-2.24,> 20.6 µM
CC12CCC(C(=O)N(CCC#N)CCC#N)(CC1=O)C2(C)C (stereo not drawn),10.6,18.9,6.43,> 20.6 µM
CC(=O)Oc1ccccc1C1OCCN1C(C)=O (stereo not drawn),14.2,-10.3,17,> 20.6 µM
CCCc1[nH]n(-c2nc3ccccc3s2)c(=O)c1C=NCCN1CCOCC1,-6.38,-13.8,-4.13,> 20.6 µM
CC(C)c1nc(N2CCOCC2)c(C#N)c2c1CCC2,-24.1,-23.6,-8.37,> 20.6 µM
Cc1onc(-c2ccccc2Cl)c1C(=O)N1CCN(c2nc3ccccc3s2)CC1,-24.2,-4.08,-3.09,> 20.6 µM
CCCCCSc1nc(O)cc(=O)[nH]1,-9.05,11.4,-6.56,> 20.6 µM
O=C(CNC1=NCCC1)c1ccc2c(c1)OCCO2,5.51,-10.1,-3.23,> 20.6 µM
Cc1ccc(N(CC(=O)O)C2SC(=O)NC2=O)cc1 (stereo not drawn),12.3,0.868,6.57,> 20.6 µM
CCOc1cccc(-c2nn3c(-c4ccco4)nnc3s2)c1,-15.5,-4.59,-0.495,> 20.6 µM
O=C1OC2CCC1(c1ccccc1)C2 (stereo not drawn),-4.71,10,-3.95,> 20.6 µM
CCC(c1c(C)n(C)n(-c2ccccc2)c1=O)c1c(C)n(C)n(-c2ccccc2)c1=O,6.29,9.43,10.1,> 20.6 µM
O=C(c1coc(=O)c(Br)c1)N1CCCc2ccccc21,11.9,0.236,8.49,> 20.6 µM
CC(=O)c1c(OCC(=O)O)ccc2c(C)cc(=O)oc12,15,-8.66,13.1,> 20.6 µM
O=C(Nn1cnnc1)C(c1ccccc1)c1ccccc1,13.7,-6.95,3.83,> 20.6 µM
O=C(O)CC(SCc1ccc(C(=O)O)o1)C(=O)O (stereo not drawn),7.18,-1.8,0.837,> 20.6 µM
Cn1c[n+](C)cc1/C=N/O,6.85,4.23,-2.71,> 20.6 µM
OCCCc1nc2ccccc2n1CCc1ccccc1,6.55,-7.48,-0.378,> 20.6 µM
CC(C)=CCC(C)(C)CNC(=O)NC1CCCCC1,-8.2,19,10.9,> 20.6 µM

# From PubChem BioAssay (NCATS)
